In all, about 310,000 compounds went through this assay and about 14,000 (4.5%) showed an effect of 50% or more. The effect is printed as a negative number. The entries come from a sample that favours strong results as a whole.
These molecules were tested against human ether-à-go-go-related gene (hERG) potassium channel (human, UniProt Q12809) (assay: primary screen, population patch clamp on CHO cells stably expressing hERG; higher = less effect of the substance).
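Note: peak tail current of the secondary pulse compared with the same well before compound.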

Chain of human ether-à-go-go-related gene (hERG) potassium channel (Q12809 whole entry, looked up): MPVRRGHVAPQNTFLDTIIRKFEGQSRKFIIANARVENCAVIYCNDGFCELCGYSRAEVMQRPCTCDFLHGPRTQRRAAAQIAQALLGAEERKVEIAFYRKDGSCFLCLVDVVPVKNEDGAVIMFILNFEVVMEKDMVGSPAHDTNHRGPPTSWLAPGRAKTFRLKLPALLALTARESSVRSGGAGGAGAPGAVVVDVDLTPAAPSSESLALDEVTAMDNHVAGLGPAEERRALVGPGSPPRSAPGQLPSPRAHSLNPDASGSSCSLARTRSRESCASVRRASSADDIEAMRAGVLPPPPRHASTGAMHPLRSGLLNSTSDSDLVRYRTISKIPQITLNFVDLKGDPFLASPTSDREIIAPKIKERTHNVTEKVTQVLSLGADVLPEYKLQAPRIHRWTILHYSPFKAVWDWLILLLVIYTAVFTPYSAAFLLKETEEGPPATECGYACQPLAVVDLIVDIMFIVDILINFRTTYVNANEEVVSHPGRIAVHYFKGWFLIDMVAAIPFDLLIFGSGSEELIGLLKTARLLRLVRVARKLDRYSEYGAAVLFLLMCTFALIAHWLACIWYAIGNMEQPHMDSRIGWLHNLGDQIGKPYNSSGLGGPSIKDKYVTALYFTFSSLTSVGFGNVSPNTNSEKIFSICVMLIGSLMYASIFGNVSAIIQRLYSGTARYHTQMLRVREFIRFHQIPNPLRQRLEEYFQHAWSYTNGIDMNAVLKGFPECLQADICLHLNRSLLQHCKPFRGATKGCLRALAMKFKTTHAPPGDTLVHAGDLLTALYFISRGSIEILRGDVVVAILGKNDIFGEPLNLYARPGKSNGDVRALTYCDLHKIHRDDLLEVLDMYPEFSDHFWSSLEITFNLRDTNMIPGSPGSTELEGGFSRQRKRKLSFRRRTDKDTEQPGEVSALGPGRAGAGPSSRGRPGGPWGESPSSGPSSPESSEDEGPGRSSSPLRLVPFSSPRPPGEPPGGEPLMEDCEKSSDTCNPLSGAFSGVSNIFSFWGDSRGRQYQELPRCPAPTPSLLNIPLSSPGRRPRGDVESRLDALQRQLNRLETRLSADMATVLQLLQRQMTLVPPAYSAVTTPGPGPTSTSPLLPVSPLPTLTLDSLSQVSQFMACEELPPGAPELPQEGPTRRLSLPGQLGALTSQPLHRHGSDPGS

Row | SMILES | hERG current change (%, negative = inhibition) at 10uM [%]
1 | Fc1ccc2[nH]c3c(NCCN4CCOCC4)ncnc3c2c1 | -16.8
2 | COc1cccc(CN2CCN(Cc3cc4ccccc4[nH]3)CC2CCO)c1 (stereo not shown) | -59.7
3 | COC(=O)COc1ccc(-c2nccc(-c3ccccn3)n2)cc1 | 13.3
4 | COc1ccc(CCNC(C)C(=O)Nc2ccc(S(N)(=O)=O)cc2)cc1 (stereo not shown) | -9.23
5 | O=C(C1CCCN(c2ncnc3c2nc2n3CCCCC2)C1)N1CCN(c2ccc(Cl)cc2)CC1 (stereo not shown) | -54.8
6 | CC1(OC(=O)C2CCCC2)C(=O)C=C2C=C(c3ccsc3)N(Cc3ccc4c(c3)OCO4)C=C2C1=O (stereo not shown) | -79.6
7 | COc1ccccc1NS(=O)(=O)c1cccc(NC(=O)c2nc3nc(C)cc(C)n3n2)c1 | -55.2
8 | COc1ccccc1N1CCN(C(=O)c2cc(-c3ccc(F)cc3)[nH]c2C)CC1 | -64.5
9 | COc1ccc(CNC(=O)c2ccc(CS(=O)Cc3cccc(Cl)c3)o2)cc1 (stereo not shown) | -37.5
10 | N#Cc1c(N)nc2c(c1N)CC(COc1ccccc1)O2 (stereo not shown) | -6.98
11 | O=C1C2CCCN2C(=O)N1CCCN1CCN(c2cccc(Cl)c2)CC1 (stereo not shown) | -2.8
12 | Cc1cc(C)cc(N(C(=O)c2snc(C(N)=O)c2N)C(C(=O)NCC2CCCO2)c2cccs2)c1 (stereo not shown) | -18.7
13 | C=CCn1c(NC(=O)c2ccc(C)cc2)nc2ccccc21 | 6.35
14 | COc1ccc(C(C(=O)NC2CCCCC2)N(C(=O)c2snc(C(N)=O)c2N)c2ccc(OC)cc2OC)cc1 (stereo not shown) | 9.37
15 | CCOc1ccc(NC(=O)c2ccc(-n3cccn3)nc2)cc1 | 18.7
16 | COc1ccc(-n2ncc3c2CC(C)(C)CC3NC(=O)CCn2cncn2)cc1 (stereo not shown) | -42.2
17 | CSc1ccc(C(=O)C2CCCN(Cc3cnc(SC)nc3)C2)cc1 (stereo not shown) | -76.4
18 | O=C(CN1C(=O)NC2(CCCC2)C1=O)N1CCN(S(=O)(=O)c2ccccc2[N+](=O)[O-])CC1 | 7.61
19 | O=C(COC(=O)CN1C(=O)C2CC=CCC2C1=O)Nc1cc(C(F)(F)F)ccc1N1CCOCC1 (stereo not shown) | -26.8
20 | O=[N+]([O-])c1cc(/C=N/O)ccc1Oc1ccccc1Cl | -16
21 | COc1ccc(CCNCC(=O)Nc2ccc(C(=O)N3CCCCC3)cc2)cc1.O=C(O)C(=O)O | 4.75
22 | S=c1[nH]nc(-c2ccccc2)n1/N=C/c1cccc(Br)c1 | 21.4

Row | SMILES | hERG current change (%, negative = inhibition) at 10uM [%]
23 | O=C(NCC1(N2CCCCC2)CCCCC1)c1cccc(S(=O)(=O)Nc2ccc(F)cc2)c1 | -64
24 | COc1cccc(NC(=O)CCCOc2cc(=O)n(C)c3ccccc23)c1 | 12.6
25 | COc1cccc(OC)c1C(=O)N1CCN(Cc2ccc3c(c2)OCO3)CC1 | -12
26 | CCN1CCN(C(=O)C2CCCN(c3ncnc4c3nc3n4CCCCC3)C2)CC1 (stereo not shown) | 11.6
27 | CCOC(=O)C1(Cc2cccc(OC)c2)CCN(Cc2cccnc2)CC1 | -16.4
28 | Cc1cccc(CC(=O)Nc2c3c(nn2-c2cccc(Cl)c2)CS(=O)C3)c1 (stereo not shown) | 6.32
29 | CN1CCN(C(=S)C(=O)NCc2ccccc2)CC1 | -2.07
30 | CC(C)CCN1C(=O)c2ccc(C(=O)OCC(=O)N(C)C3CCS(=O)(=O)C3)cc2C1=O (stereo not shown) | -8.41
31 | Cn1cc(CN2CCC(C(=O)N3CCCCC3)CC2)c(-c2ccccc2F)n1 | 4.1
32 | C/C(=N/NC(=O)CN1CCN(Cc2ccccc2Cl)CC1)c1cccs1 | -17.8
33 | Cc1ccc(C(CC(=O)N2CCCC2)c2ccccc2)c(O)c1C (stereo not shown) | -57.9
34 | CCOc1ccc(-n2c(SCc3nc(-c4ccc(C)cc4)no3)nnc2-c2ccncc2)cc1 | -73.2
35 | Cc1cccc(N2CCN(C(=O)CNC(=O)c3ccccc3)CC2)c1C | -30.6
36 | CC12CC3(C)CC(C)(C1)CC(C(=O)NC(=S)NC(C)(C)C)(C2)C3 | 13.3
37 | COc1ccc(N2CCN(c3ncnc4scc(-c5ccccc5)c34)CC2)cc1 | 18.6
38 | COc1ccccc1CNC(=O)CC(C)c1ccccc1 (stereo not shown) | 4.63
39 | Cc1ccc(-c2nnc3sc(CCc4ccccc4)nn23)cc1 | 6.39
40 | c1ccc2c(c1)SCc1nnc(-c3ccncc3)n1-2 | -2.6
41 | C=C(C)CN1CC[C@]23c4c5ccc(O)c4O[C@H]2c2[nH]c4ccccc4c2C[C@@]3(O)C1C5.Cl.O | 4.9
42 | COc1cc(CN2CCN(Cc3ccc(C)cc3)C(CCO)C2)ccc1O (stereo not shown) | -19.6
43 | COc1cccc(CNC(=O)CCC2CCCN(C(=O)c3ccc(C)nc3)C2)c1 (stereo not shown) | 9.47
44 | COc1ccc(-c2nnc(SCC(=O)NC3CCCCC3)o2)cc1OC | -9.47

Row | SMILES | hERG current change (%, negative = inhibition) at 10uM [%]
45 | COc1cccc(C(=O)NCc2ccc3c(c2)OCO3)c1OC | 16.3
46 | Cc1cc(N2CCOCC2)n2nc(C)c(-c3ccc(Cl)cc3)c2n1 | 8.58
47 | CO/N=C/c1ccc(Oc2ccc(C)cc2)c([N+](=O)[O-])c1 | 12.1
48 | CCOC(=O)c1c(NC(=O)C(C)N2CCN(S(=O)(=O)c3cccs3)CC2)sc2c1CCC(C)C2 (stereo not shown) | 6.72
49 | CC(C)=CCCC1=CCC(/C(C)=N/NC(N)=O)CC1 (stereo not shown) | -53.7
50 | COc1ccc(NC(=O)c2c3c(nc4ccccc24)CCC3)cc1 | 10.1
51 | CN(C)c1ccc(NC(=O)CN2CCN(S(=O)(=O)c3cc(Cl)ccc3Cl)CC2)cc1 | -1.09
52 | C=C1CCC[C@]2(C)C[C@H]3OC(=O)C(CN4CCOCC4)[C@H]3C[C@@H]12 (stereo partly shown) | 17.7
53 | COc1ccc(C2=CC(c3ccc(C)cc3)n3nnnc3N2)cc1 (stereo not shown) | -6.67
54 | CC1(c2nnc(-c3ccc(F)cc3)o2)CC(c2c(Cl)cccc2Cl)=NO1 (stereo not shown) | -37
55 | Cc1ccc(-c2nnc(N3CCN(C(=O)c4cccs4)CC3)c3ccccc23)cc1 | -65.4
56 | COc1ccccc1OCCNC(=O)C1CC(=O)N(Cc2ccccc2)C1 (stereo not shown) | -10.2
57 | O=C(COC(=O)c1ccccc1C(=O)N1CCN(c2ccccc2)CC1)NCc1ccccc1 | -58
58 | COc1ccc(C=C(c2nc3ccccc3s2)c2nc3ccccc3s2)cc1O | 3.94
59 | O=C(c1sc2cccc(Cl)c2c1Cl)N1CCN(CCc2ccccn2)CC1 | -28.9
60 | O=C(CCCCn1c(=O)c2ccccc2n(Cc2ccccc2F)c1=O)NC1CCN(Cc2ccccc2)CC1 | -9.04
61 | COc1ccc(OC)c(NC(=O)CN2CCN(C(=O)c3ccco3)CC2)c1 | -23.7
62 | CCc1ccc(OCC(O)CN2CCN(c3ccc(OC)cc3)CC2)cc1.Cl (stereo not shown) | -49.3
63 | O=C(/C=C/c1ccc(Cl)cc1Cl)N1CCN(c2ccc([N+](=O)[O-])c(N3CCOCC3)c2)CC1 | -34.5
64 | OC(CN1CCN(Cc2ccccc2)CC1)c1ccc(Br)cc1 (stereo not shown) | -67.9
65 | Brc1ccc(-c2csc(N/N=C/c3cccnc3)n2)cc1 | 19.6
66 | CN(C)CCN1C(=O)c2oc3ccc(F)cc3c(=O)c2C1c1ccncc1 (stereo not shown) | -2

Row | SMILES | hERG current change (%, negative = inhibition) at 10uM [%]
67 | COc1ccc(CNC(=O)C23CN(Cc4ccccc4)CC2C(c2ccc([N+](=O)[O-])cc2)=NO3)cc1 (stereo not shown) | -40.5
68 | CC(NC(=O)c1cc2cc(Cl)ccc2oc1=N)c1ccccc1 (stereo not shown) | 7.55
69 | CCOc1ccc(C(=O)C2CCN(CC(=O)Nc3ccccc3N3CCOCC3)CC2)cc1 | -53.6
70 | O=C(CCNC(=O)c1ccc([N+](=O)[O-])cc1)Nc1cc(Cl)ccc1N1CCOCC1 | -69.9
71 | COCCCNC(=O)Cn1ncc2ccsc2c1=O | 13.6
72 | CCc1ccc(OCC(O)CN2CCN(CCO)CC2)cc1.Cl (stereo not shown) | -15.3
73 | Cc1cc(N2CCN(c3nc(-c4ccccc4)cs3)CC2)c2ccccc2n1 | -23.3
74 | O=C(O)/C=C\C(=O)N1CCc2ccccc21 | 27.9
75 | O=C(c1ccoc1)N1CCCC(N2CCN(c3ccc(F)cc3)CC2)C1 (stereo not shown) | -48.1
76 | CCn1c(N2CCN(S(=O)(=O)CC)CC2)nc2ccccc21 | -37.7
77 | CCOc1ccc(Cn2c(C)nc([N+](=O)[O-])c2SCC(O)CCl)cc1[N+](=O)[O-] (stereo not shown) | -68.2
78 | O=S(=O)(O)c1nc2ccccc2n1Cc1ccccc1 | -10.5
79 | COc1ccc2nc(NC(=O)C3CCN(S(=O)(=O)c4cccs4)CC3)sc2c1 | -13.6
80 | COc1cc(CN2CCN(S(=O)(=O)c3ccccc3)CC2)cc(OC)c1OC.O=C(O)C(=O)O | -5.31
81 | COCCn1nnnc1C(c1ccc(OC)cc1OC)N1CCN(c2ccccc2)CC1 (stereo not shown) | -70.8
82 | COc1cccc(Nc2cc(C)c3ccccc3n2)c1 | 6.21
83 | Cc1cc(NCCCN2CCOCC2)n2c(nc3ccccc32)c1C#N | -23.3
84 | COc1ccc(C2=NN(C(C#N)c3ccc(OC)c(OC)c3)C(c3ccccc3)C2)cc1 (stereo not shown) | 23.8
85 | CN1CCN(CCOc2cccc(Cl)c2)CC1.Cl | 1.19

— publication PMC4336329 (PLoS ONE, 2015)
